# Screens from PubChem.
# An excerpt weighted towards active compounds, which were near 9.3% of everything screened.
# ELG1 genotoxic = inducers of genotoxicity in HEK293T ELG1-luciferase cells; HEK293T ELG1-luciferase reporter, luminescence, 16 h; Potency, µM (titrated, usually from 46 µM), most hits filed as activators; 330,000 tested, 1.3% active; AID 504466; also: nearly all actives have a fitted effect of over 60% in size
#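 Step 1: seed 2,000 HEK293T ELG1-luciferase cells per well. Step 2: add compound or DMSO, incubate 16 hr at 37 °C. Step 3: ONE-Glo, 30 min at room temperature, read luminescence.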
# NPC1 prom act = activators of NPC1 promoter | Huh7 NPC1 promoter luciferase reporter, 24 h | Potency, µM (titrated, usually from 9.22 µM), actives largely listed as activators | 320,000 tested, 2.4% active | AID 485313; also: nearly all actives have a fitted effect of over 60% in size
#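 Luciferase expression driven by the NPC1 promoter was measured in stably transfected Huh7 cells after a 24 h compound incubation, using a luciferase reagent and a luminescence read.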
# ELG1 DNA repair = ELG1-dependent DNA repair inhibition | 330,000 tested, 2.3% active | HEK293T ELG1-luciferase reporter, luminescence, 16 h; DNA damage induced by 5-fluorouridine | Potency, µM (titrated, usually from 46.1 µM), most hits filed as inhibitors; also: nearly all actives have a fitted effect of over 55% in size
#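 Overnight (16 hr) co-exposure of 2,000 cells/well to 5-fluorouridine and compound at 37 °C preceded detection. Luciferase was quantified via ONE-Glo luminescence; loss of signal denotes inhibition.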
# SMN2 splice enh = increases expression of the SMN2 splice variant. HEK293 SMN2-luciferase splicing reporter, luminescence, 30-36 h. Potency, µM (highest dose often 46.1 µM), most hits filed as activators. AID 1458. 210,000 tested, 2.8% active; also: nearly all actives have a fitted effect of over 55% in size
#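 HEK293 cells carry an SMN2 minigene-luciferase reporter in which exon 7 inclusion puts luciferase in frame. Cells were seeded at 2000 cells/well, attached for 10-12 hours, then exposed to compounds for 30-36 hours at 37C before ONE-Glo luminescence.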
# FLuc modulator = inhibits or activates purified firefly luciferase, miR-21 counter-screen; P08659; purified FLuc, Km substrates, luminescence inhibition; Potency, µM (series often up to 57.5 µM), most hits filed as inhibitors; 360,000 tested, 6.9% active; also: nearly all actives have a fitted effect of over 55% in size
#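 Biochemical qHTS of compounds, final roughly 60 µM downward over six points, against 10 nM purified firefly luciferase using Km concentrations of substrates (10 uM D-luciferin, 10 uM ATP) in Tris acetate pH 7.5 buffer; luminescence output.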
# Rab9 prom act = activates the Rab9 promoter. Huh7 Rab9 promoter-luciferase reporter, luminescence, 24 h. Potency, µM (series often up to 9.22 µM), hits mostly activators. 320,000 tested, 2.8% active. AID 485297; also: nearly all actives have a fitted effect of over 60% in size
#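 Cell-based reporter: Huh7 stable for Rab9 promoter-driven luciferase, plated in reduced-serum medium with 10% FBS at 1500 cells/well, compound-treated 24 h at 37 °C, luminescence read after 10 min reagent.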
# ELG1 FLuc counter = luciferase inhibition in cell-free luciferin readout for ELG1 hits. shares compounds with ELG1 DNA repair. cell-free firefly luciferase luminescence counter-screen, ViewLux. Potency, µM (doses to about 46.1 µM), usual class: inhibitors. AID 624247. 350 tested, 3% active
# ELG1 Luc conf = human ELG1 repair inhibition, luciferase-tagged ELG1 confirmation. shares compounds with ELG1 DNA repair. HEK293T ELG1-luciferase levels, luminescence; cells co-treated with 5-fluorouridine. Potency, µM (titrated, usually from 46.1 µM), usual class: inhibitors. 670 tested, 68% active; also: nearly all actives have a fitted effect of over 55% in size
# Target sequence (Q96QE3 whole entry, looked up): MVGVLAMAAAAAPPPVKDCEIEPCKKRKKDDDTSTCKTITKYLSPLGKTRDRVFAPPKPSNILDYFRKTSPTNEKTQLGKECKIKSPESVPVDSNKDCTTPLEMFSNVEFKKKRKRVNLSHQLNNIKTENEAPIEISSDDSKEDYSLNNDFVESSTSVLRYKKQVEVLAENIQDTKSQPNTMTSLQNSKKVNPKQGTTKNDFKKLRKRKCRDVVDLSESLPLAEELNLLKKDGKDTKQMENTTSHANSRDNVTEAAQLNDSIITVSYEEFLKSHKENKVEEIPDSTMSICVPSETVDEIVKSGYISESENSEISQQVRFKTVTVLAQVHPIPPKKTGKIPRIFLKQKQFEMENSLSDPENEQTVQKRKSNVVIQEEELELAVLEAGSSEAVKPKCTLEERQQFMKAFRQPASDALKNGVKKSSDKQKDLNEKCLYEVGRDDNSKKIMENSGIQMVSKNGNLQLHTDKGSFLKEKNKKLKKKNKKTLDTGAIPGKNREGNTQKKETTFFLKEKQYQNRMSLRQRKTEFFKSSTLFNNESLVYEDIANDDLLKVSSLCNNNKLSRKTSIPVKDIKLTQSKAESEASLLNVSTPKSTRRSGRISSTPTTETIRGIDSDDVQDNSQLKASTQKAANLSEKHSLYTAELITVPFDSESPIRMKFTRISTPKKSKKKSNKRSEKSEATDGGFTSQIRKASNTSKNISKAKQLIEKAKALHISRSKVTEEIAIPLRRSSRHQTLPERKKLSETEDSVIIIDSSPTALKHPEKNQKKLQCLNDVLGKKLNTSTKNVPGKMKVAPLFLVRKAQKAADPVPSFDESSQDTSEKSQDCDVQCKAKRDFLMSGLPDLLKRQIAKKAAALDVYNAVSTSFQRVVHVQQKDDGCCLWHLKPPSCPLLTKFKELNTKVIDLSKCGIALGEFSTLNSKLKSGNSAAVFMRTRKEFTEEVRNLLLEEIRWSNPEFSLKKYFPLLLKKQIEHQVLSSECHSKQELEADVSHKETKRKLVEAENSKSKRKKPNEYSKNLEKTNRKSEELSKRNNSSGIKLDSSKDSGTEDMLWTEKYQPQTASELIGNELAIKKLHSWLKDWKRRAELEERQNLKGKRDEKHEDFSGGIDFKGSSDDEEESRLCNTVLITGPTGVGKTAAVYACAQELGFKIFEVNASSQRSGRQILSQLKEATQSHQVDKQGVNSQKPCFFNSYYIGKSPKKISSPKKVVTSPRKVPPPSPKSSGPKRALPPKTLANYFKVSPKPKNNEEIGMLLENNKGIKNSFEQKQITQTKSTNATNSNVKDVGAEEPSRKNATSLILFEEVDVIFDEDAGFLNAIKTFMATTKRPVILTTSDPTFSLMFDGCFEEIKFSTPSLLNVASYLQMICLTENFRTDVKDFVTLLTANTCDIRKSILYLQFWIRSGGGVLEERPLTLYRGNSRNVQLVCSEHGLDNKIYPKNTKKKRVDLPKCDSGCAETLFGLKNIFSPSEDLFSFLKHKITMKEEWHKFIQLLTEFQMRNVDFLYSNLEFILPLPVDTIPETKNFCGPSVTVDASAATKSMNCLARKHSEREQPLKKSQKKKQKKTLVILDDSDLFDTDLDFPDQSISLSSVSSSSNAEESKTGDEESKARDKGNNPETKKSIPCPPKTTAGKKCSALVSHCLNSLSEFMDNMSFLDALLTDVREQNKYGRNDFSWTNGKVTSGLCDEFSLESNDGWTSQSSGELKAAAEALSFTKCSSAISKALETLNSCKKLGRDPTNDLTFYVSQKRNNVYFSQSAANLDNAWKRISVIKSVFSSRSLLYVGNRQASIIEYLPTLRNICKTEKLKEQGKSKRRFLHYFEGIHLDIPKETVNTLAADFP
# ELG1-Luc MMS = confirmation of human ELG1 repair inhibitors, MMS stimulated | 670 tested, 53% active | shares compounds with ELG1 DNA repair | HEK293T luciferase-tagged ELG1 level, MMS stimulated | AID 624249 | Potency, µM (top dose mostly 46.1 µM), most hits filed as inhibitors; also: nearly all actives have a fitted effect of over 60% in size
# ELG1 5FU viab = confirmation of ELG1 repair inhibitors: viability with 5FU. Potency, µM (series often up to 46.1 µM), actives largely listed as cytotoxic. cell viability with 5-FU, ELG1-dependent repair. shares compounds with ELG1 DNA repair. AID 624250. 670 tested, under 10 active;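 also: ELG1-luc HEK293T cells cotreated with 5-fluorouridine at 10 µM final; viability measured 16 h after compound addition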
# ELG1 MMS cell = confirmation of ELG1 repair inhibitors: viability with MMS | shares compounds with ELG1 DNA repair | Cell viability with MMS, ELG1-dependent DNA repair | Potency, µM (doses to about 46.1 µM), usual class: cytotoxic | 670 tested, 33% active | AID 624251;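 also: ELG1-luc HEK293T cells co-treated with 10 µM MMS; viability read 16 h after compound addition; nearly all actives have a fitted effect of over 60% in size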
# Cell viab unstim = affects unstimulated cell viability, ELG1 hit counter-screen; shares compounds with ELG1 DNA repair; cell viability counter-screen, unstimulated, luminescence; Potency, µM (doses to about 45.9 µM), hits mostly cytotoxic; 900 tested, 8% active;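 also: compound exposure lasted 16 hours before reading; nearly all actives have a fitted effect of over 55% in size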
# FLuc enzyme = counter-screen for ELG1 repair inhibitors: firefly luciferase inhibition; shares compounds with ELG1 DNA repair; purified firefly luciferase, luminescence counter-screen; Potency, µM (top dose mostly 57.5 µM), actives largely listed as inhibitors; 350 tested, 10% active
# Numbers stand for hits; - = inactive; ? = inconclusive; . = no result shown. Calls follow the shape of the dose curve; as a rule, active = well fitted curve in the direction sought with a large enough effect; inconclusive = small, poorly fitted or top-dose-only effect, or another doubt; inactive = no such curve, though single readings can be large; an effect the other way counts as inactive or inconclusive.
SMILES,ELG1 genotoxic,NPC1 prom act,ELG1 DNA repair,SMN2 splice enh,FLuc modulator,Rab9 prom act,ELG1 Luc conf,ELG1-Luc MMS,ELG1 5FU viab,ELG1 MMS cell,Cell viab unstim,others
CCN(C[C@H]1N[C@@](Cc2ccccc2)(C(=O)OC)[C@H]2C(=O)N(Cc3ccccc3)C(=O)[C@@H]12)C(=O)c1ccc(F)cc1,-,.,?,.,.,.,.,.,.,.,.,
Nc1[nH]nc2nc3ccccc3cc12,-,-,-,-,-,-,.,.,.,.,.,
O=c1nc2sc3ccccc3n2c(=O)n1-c1cccc(Cl)c1,4.6µM,-,?,.,-,?,.,.,.,.,-,ELG1 FLuc counter=-;FLuc enzyme=-
COCCn1c(=N)c(C(=O)NCCc2ccc(OC)cc2)cc2c(=O)n3cccc(C)c3nc21,-,-,?,-,-,-,5µM,?,?,-,?,
CCN(CC)c1ccc(/C=N/NC(=O)c2cccc(S(=O)(=O)Nc3ccccc3OC)c2)cc1,-,-,-,-,-,-,.,.,.,.,.,
Cn1cccc1C(=O)OCC(=O)Nc1sccc1C#N,21µM,.,?,.,.,.,.,.,.,.,-,
Cc1cccc(C)c1NC(=O)CSCc1cnn(-c2ccccc2)c1-n1cccc1,.,.,.,.,-,.,.,.,.,.,.,
CC(C)OC(=O)c1cccnc1N1CCN(c2ccc(F)cc2)CC1,-,-,-,-,-,-,.,.,.,.,.,
O=C(NNC(=O)c1ccccc1Cl)c1cccs1,-,-,?,-,-,-,.,.,.,.,.,
CN(C)c1cccc(C(=O)NNC(=O)CN2C(=O)C3CC=CCC3C2=O)c1 (stereo unspecified),10µM,.,?,.,.,.,.,.,.,.,-,
Cc1cccc(C(=O)Nc2cccc(OCc3cc(=O)n4cc(C)sc4n3)c2)c1,.,.,.,-,-,.,.,.,.,.,.,
O=C(CSc1nnc(-c2cccnc2)o1)Nc1ccccn1,7.3µM,3.2µM,?,13µM,-,4µM,.,.,.,.,?,ELG1 FLuc counter=-;FLuc enzyme=-
Cc1ccc(-c2c[n+](Cc3ccc(Cl)cc3)c3n2CCC3)cc1,-,-,2.59µM,.,-,-,?,7.92µM,-,7.92µM,3.97µM,ELG1 FLuc counter=-;FLuc enzyme=-
NC(=O)c1ccc(N2CCN(S(=O)(=O)c3ccccc3)CC2)c([N+](=O)[O-])c1,-,-,1.6µM,-,-,-,?,0.71µM,-,0.79µM,-,
CCN(CC)CC(C)(C)COC(=O)c1oc2ccccc2c1C,-,-,-,.,-,-,.,.,.,.,.,
COc1ccc(/C=C2\Oc3ccccc3C2=O)cc1,2.3µM,.,?,.,.,.,.,.,.,.,-,
CCOc1ccccc1C(=O)NN1C(=O)CCC1=O,-,-,-,-,-,-,.,.,.,.,.,
c1ccc(CCc2nn3c(-c4ccncc4)nnc3s2)cc1,-,-,2.6µM,-,-,-,5µM,?,-,-,-,
Cc1c(OCc2ccc([N+](=O)[O-])cc2)ccc2c3c(c(=O)oc12)CCC3,?,1.1µM,?,5.6µM,?,1µM,.,.,.,.,-,
O=C(NCc1cccc(Cl)c1)c1cc(=O)[nH]c2ccccc12,-,-,-,.,-,-,.,.,.,.,.,
Cc1ccc(NC(=O)Cn2cnc3ccccc32)cc1C,-,-,4.6µM,-,-,-,-,?,-,?,?,
CCOC(=O)c1sc2nccc(N(C)C)c2c1N=CNOCc1ccccc1,-,-,?,-,-,-,.,.,.,.,.,
CCCCN(C)C(=O)c1nc2ccccn2c1CN(C)Cc1csc(C)n1,-,-,-,.,-,-,.,.,.,.,.,
O=[N+]([O-])c1ccc2ncnc(N3CCN(Cc4ccc5c(c4)OCO5)CC3)c2c1,-,-,2.06µM,.,-,-,4.99µM,12.5µM,-,25µM,?,
O=C(CSc1nnc(-c2ccc(O)cc2)o1)Nc1ccccc1,8.2µM,2.5µM,?,.,?,2.8µM,.,.,.,.,?,ELG1 FLuc counter=-;FLuc enzyme=?
SMILES,ELG1 genotoxic,NPC1 prom act,ELG1 DNA repair,SMN2 splice enh,FLuc modulator,Rab9 prom act,ELG1 Luc conf,ELG1-Luc MMS,ELG1 5FU viab,ELG1 MMS cell,Cell viab unstim,others
CC(C)(C)OC(=O)N/N=C\c1ccc(OC(=O)c2cccs2)cc1,?,-,?,?,-,-,.,.,.,.,.,
O=C(O)c1cccc(N2C(=O)c3cc4cccc(Br)c4cc3C2=O)c1,-,-,-,.,-,-,.,.,.,.,.,
O=C(CCS(=O)(=O)c1ccccc1F)Nc1ccc(N2CCN(Cc3ccccc3)CC2)cc1,-,-,-,.,.,-,.,.,.,.,.,
CN(CC(=O)Nc1ccccc1Br)C(=O)c1ccc(-c2ccc(Cl)cc2)o1,-,-,0.366µM,.,-,-,?,22.3µM,-,25µM,?,ELG1 FLuc counter=-;FLuc enzyme=20.6µM
CCc1nc(CN2CCN(c3ccc(C(F)(F)F)cn3)CC2)c(C)[nH]1,-,-,?,.,-,-,?,3.15µM,-,4.45µM,?,
CC(=O)Nc1ccc(S(=O)(=O)NC(C)c2ccncc2)cc1 (stereo unspecified),-,-,-,.,-,-,.,.,.,.,.,
S=C(c1ccccc1)N1CCSCC1,-,-,-,.,-,-,.,.,.,.,.,
CN(C)c1ccc(/C=C/c2ccc3ccccc3[n+]2[O-])cc1,.,.,.,.,.,.,.,.,.,.,12.6µM,ELG1 FLuc counter=-;FLuc enzyme=0.092µM
COc1cc(-c2cc(C(=O)Nc3cccc(C(C)=O)c3)c3ccccc3n2)cc(OC)c1OC,-,-,1.64µM,.,-,-,0.705µM,11.2µM,?,-,?,
